Data from PMC7862700, “An all-to-all approach to the identification of sequence-specific readers for epigenetic DNA modifications on cytosine”.

How the values were obtained:
Experiment in all cases: DAPPL (digital affinity profiling via proximity ligation, sequencing); 10 mM Tris-HCl pH 7.5, 50 mM NaCl, 1 mM DTT, 4% glycerol, room temperature, 30 min; GST-TFs on glutathione beads, 16-mer random dsDNA library, 0.1% formaldehyde crosslink after washing; high values mean tight binding
FEV = molecular target: T1, FEV (Homo sapiens, UniProt Q99581 1-238); settings: protein: recombinant; tags: N-terminal GST; dsDNA, one strand shown
T1 sequence: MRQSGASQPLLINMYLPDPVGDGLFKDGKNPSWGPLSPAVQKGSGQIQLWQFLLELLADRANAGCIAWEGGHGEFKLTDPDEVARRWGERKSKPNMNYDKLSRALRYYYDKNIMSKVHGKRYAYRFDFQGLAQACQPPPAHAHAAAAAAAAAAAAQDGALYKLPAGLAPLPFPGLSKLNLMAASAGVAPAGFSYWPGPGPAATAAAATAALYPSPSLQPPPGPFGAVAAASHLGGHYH
Summary of the method: (§1)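 Binding signal is given per hexamer as its read frequency for a factor divided by its frequency in the tag-only sample. GST-fused human transcription factors were expressed in yeast, captured on glutathione beads, barcoded with DNA and pooled with that sample, then incubated with 200 nmole of a 16-mer random double-stranded DNA library in Tris/NaCl/DTT/glycerol buffer for 30 min at room temperature. The pools were then washed, crosslinked, proximity-ligated, amplified by PCR and sequenced on an Illumina NextSeq500.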

ETV5 = ETV5 (Homo sapiens, UniProt P41161 1-510); settings: protein: recombinant; tags: N-terminal GST; dsDNA, one strand shown
Summary of the method: as §1

HSF1 = HSF1 (Homo sapiens, UniProt Q00613 1-529); settings: protein: recombinant; tags: N-terminal GST; chain copies: 3; dsDNA, one strand shown
Summary of the method: as §1

SPIC = molecular target: T2, SPIC (Homo sapiens, UniProt Q8N5J4 1-248); settings: protein: recombinant; tags: N-terminal GST; dsDNA, one strand shown
T2 sequence: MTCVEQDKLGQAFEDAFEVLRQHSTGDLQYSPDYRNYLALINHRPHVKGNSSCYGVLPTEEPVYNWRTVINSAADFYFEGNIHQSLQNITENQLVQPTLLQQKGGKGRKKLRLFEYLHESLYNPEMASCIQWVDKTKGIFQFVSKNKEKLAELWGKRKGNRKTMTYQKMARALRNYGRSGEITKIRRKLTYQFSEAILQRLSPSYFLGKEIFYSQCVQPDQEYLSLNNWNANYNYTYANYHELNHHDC
Summary of the method: as §1

ELF4 = ELF4 (Homo sapiens, UniProt Q99607 1-663); settings: protein: recombinant; tags: N-terminal GST; dsDNA, one strand shown
Summary of the method: as §1

ELK4 = molecular target: T3, ELK4 (Homo sapiens, UniProt P28324-2 1-405); settings: protein: recombinant; tags: N-terminal GST; dsDNA, one strand shown
T3 sequence: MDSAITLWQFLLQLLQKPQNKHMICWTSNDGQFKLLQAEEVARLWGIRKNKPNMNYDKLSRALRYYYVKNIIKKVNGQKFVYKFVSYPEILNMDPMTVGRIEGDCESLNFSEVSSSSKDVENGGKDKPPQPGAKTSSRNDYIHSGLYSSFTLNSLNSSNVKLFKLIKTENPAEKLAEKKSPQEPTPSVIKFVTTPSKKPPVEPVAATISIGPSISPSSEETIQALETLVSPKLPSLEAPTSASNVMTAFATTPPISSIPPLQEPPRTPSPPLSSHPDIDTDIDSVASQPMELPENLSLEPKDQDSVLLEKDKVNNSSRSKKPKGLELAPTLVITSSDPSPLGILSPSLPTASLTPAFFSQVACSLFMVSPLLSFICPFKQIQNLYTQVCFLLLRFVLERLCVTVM
Summary of the method: as §1

ETV2 = molecular target: T4, ETV2 (Homo sapiens, UniProt O00321 1-342); settings: protein: recombinant; tags: N-terminal GST; dsDNA, one strand shown
T4 sequence: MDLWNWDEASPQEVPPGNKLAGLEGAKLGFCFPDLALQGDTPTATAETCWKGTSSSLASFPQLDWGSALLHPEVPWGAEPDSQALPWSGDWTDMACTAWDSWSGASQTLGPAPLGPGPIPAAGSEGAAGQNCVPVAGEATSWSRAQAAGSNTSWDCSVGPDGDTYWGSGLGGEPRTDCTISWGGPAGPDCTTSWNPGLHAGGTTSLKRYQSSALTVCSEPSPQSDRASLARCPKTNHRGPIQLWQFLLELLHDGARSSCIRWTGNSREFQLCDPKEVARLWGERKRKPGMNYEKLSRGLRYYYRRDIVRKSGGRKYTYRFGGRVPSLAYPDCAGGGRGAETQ
Summary of the method: as §1

ELF3 = molecular target: T5, ELF3 (Homo sapiens, UniProt P78545 1-371); settings: protein: recombinant; tags: N-terminal GST; dsDNA, one strand shown
T5 sequence: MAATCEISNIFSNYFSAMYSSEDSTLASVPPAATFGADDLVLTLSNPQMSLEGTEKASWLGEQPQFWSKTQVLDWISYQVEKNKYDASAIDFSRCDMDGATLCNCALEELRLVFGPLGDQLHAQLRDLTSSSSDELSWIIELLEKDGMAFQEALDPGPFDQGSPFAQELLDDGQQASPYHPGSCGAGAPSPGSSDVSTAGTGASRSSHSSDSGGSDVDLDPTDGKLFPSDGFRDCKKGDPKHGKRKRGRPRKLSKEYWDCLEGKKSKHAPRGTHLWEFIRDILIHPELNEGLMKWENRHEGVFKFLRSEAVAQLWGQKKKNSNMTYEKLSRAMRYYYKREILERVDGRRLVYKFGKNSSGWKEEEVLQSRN
Summary of the method: as §1

CRX = CRX (Homo sapiens, UniProt O43186 1-299); settings: protein: recombinant; tags: N-terminal GST; dsDNA, one strand shown
Summary of the method: as §1

ETV1 = ETV1 (Homo sapiens, UniProt P50549 1-477); settings: protein: recombinant; tags: N-terminal GST; dsDNA, one strand shown
Summary of the method: as §1

ERF = molecular target: T6, ERF (Homo sapiens, UniProt P50548 1-548); settings: protein: recombinant; tags: N-terminal GST; dsDNA, one strand shown
T6 sequence: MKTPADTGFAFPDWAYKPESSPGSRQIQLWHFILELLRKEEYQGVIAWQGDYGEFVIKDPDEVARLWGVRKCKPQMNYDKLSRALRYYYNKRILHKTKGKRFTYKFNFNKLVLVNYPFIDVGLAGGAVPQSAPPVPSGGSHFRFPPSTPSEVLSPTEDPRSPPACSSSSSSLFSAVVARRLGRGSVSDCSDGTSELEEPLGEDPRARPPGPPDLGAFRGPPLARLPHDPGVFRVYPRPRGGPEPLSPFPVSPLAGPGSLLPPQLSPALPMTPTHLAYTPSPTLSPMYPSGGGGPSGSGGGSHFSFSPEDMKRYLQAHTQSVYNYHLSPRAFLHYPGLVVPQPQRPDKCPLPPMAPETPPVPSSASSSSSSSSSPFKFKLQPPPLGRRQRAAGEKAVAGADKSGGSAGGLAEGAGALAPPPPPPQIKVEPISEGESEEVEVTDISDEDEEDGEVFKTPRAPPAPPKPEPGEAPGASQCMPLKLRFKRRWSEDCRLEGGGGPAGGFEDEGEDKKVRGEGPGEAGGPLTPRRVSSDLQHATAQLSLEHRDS
Summary of the method: as §1

ETV3L = molecular target: T7, ETV3L (Homo sapiens, UniProt Q6ZN32 1-361); settings: protein: recombinant; tags: N-terminal GST; dsDNA, one strand shown
T7 sequence: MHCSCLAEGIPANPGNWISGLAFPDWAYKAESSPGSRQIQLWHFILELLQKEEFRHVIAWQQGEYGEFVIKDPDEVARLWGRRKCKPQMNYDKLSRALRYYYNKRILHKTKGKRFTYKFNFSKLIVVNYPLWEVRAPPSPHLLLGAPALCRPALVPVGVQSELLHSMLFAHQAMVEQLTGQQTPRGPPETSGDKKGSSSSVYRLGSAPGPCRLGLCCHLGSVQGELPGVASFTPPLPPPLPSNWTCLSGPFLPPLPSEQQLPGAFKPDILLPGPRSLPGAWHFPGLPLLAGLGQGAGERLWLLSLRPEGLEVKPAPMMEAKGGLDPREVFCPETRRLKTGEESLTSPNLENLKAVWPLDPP
Summary of the method: as §1

ETS2 = molecular target: T8, ETS2 (Homo sapiens, UniProt P15036 1-469); settings: protein: recombinant; tags: N-terminal GST; dsDNA, one strand shown
T8 sequence: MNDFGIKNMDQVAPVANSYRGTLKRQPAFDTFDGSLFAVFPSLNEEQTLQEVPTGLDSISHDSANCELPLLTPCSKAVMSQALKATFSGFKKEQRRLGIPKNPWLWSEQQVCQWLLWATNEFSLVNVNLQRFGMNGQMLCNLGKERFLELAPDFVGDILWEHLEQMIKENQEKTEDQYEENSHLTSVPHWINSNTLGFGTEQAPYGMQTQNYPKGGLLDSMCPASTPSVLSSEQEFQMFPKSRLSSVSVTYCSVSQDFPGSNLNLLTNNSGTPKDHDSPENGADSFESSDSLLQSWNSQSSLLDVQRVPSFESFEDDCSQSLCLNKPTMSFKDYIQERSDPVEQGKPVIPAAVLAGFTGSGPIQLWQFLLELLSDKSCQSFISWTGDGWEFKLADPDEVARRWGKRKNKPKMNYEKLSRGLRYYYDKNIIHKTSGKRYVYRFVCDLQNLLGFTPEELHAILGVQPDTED
Summary of the method: as §1

SPDEF = molecular target: T9, SPDEF (Homo sapiens, UniProt O95238 1-335); settings: protein: recombinant; tags: N-terminal GST; dsDNA, one strand shown
T9 sequence: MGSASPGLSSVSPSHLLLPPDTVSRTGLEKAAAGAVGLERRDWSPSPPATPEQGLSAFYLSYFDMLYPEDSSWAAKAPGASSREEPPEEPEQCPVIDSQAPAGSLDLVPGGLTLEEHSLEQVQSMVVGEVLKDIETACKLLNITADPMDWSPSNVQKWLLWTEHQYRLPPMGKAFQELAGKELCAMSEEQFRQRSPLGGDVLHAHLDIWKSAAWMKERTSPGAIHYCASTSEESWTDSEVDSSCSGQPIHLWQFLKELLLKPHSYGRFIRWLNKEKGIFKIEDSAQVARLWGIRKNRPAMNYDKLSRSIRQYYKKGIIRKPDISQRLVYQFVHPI
Summary of the method: as §1

ETV7 = molecular target: T10, ETV7 (Homo sapiens, UniProt Q9Y603 1-341); settings: protein: recombinant; tags: N-terminal GST; dsDNA, one strand shown
T10 sequence: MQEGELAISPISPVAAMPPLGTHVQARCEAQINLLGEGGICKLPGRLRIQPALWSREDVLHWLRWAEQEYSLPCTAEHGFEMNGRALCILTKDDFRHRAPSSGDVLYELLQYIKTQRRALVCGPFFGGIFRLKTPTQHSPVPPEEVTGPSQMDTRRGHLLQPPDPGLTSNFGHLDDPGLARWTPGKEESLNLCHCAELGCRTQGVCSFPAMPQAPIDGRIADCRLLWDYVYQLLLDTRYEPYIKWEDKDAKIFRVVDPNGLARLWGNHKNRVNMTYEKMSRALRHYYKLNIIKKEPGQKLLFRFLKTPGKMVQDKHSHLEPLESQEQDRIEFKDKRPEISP
Summary of the method: as §1

ELF5 = molecular target: T11, ELF5 (Homo sapiens, UniProt Q9UKW6-2 1-255); settings: protein: recombinant; tags: N-terminal GST; dsDNA, one strand shown
T11 sequence: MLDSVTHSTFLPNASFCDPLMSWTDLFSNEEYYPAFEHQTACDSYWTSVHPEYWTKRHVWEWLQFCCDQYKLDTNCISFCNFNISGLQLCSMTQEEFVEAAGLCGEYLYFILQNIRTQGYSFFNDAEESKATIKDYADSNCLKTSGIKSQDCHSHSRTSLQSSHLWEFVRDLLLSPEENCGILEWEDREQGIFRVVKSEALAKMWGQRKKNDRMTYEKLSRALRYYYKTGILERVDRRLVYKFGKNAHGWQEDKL
Summary of the method: as §1

ETV3 = molecular target: T12, ETV3 (Homo sapiens, UniProt P41162-2 1-143); settings: protein: recombinant; tags: N-terminal GST; dsDNA, one strand shown
T12 sequence: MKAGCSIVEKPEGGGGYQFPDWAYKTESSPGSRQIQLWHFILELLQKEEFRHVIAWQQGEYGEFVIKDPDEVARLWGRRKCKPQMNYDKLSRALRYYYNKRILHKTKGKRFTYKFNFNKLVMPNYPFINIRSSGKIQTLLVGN
Summary of the method: as §1

ETV6 = ETV6 (Homo sapiens, UniProt P41212 1-452); settings: protein: recombinant; tags: N-terminal GST; dsDNA, one strand shown
Summary of the method: as §1

Sequence of CRX (O43186 whole entry): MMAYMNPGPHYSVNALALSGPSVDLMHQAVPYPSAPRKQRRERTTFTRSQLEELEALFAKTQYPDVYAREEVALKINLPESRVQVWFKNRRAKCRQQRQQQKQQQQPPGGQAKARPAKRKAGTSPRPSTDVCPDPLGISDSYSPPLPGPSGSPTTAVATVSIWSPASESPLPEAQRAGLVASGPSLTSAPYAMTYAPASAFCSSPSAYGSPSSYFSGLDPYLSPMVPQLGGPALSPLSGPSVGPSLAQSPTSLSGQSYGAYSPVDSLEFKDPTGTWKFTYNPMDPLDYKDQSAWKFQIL
Sequence of ELF4 (Q99607 whole entry): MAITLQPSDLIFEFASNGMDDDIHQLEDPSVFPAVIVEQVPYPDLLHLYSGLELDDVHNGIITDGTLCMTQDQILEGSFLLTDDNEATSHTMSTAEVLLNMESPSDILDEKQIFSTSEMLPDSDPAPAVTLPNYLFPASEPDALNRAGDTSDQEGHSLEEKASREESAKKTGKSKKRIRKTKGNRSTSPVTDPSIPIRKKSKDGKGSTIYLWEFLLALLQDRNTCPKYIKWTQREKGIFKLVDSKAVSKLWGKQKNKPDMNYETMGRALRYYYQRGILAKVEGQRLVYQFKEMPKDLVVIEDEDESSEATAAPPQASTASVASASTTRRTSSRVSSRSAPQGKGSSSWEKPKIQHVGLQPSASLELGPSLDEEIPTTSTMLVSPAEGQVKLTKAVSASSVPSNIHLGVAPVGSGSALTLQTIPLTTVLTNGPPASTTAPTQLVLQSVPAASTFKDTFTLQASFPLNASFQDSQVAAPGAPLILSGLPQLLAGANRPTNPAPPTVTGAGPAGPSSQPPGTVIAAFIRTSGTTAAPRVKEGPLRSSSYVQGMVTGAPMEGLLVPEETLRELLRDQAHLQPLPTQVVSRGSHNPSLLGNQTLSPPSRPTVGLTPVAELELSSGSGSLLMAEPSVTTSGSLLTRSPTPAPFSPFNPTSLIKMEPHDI
Sequence of ETV5 (P41161 whole entry): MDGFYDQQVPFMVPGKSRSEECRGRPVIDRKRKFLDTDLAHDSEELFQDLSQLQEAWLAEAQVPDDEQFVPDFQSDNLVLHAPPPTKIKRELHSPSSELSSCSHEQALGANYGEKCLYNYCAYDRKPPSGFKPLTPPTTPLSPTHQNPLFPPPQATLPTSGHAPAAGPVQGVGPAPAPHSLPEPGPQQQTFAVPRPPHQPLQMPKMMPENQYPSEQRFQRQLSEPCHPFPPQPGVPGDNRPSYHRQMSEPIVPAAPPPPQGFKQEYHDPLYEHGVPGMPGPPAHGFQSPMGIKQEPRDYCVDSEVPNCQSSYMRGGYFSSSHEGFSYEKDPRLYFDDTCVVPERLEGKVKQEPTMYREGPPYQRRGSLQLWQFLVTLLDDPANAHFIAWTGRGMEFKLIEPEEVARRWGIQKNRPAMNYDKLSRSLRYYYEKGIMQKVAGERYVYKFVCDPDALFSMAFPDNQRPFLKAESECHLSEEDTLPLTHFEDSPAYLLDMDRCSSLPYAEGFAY
Sequence of ETV1 (P50549 whole entry): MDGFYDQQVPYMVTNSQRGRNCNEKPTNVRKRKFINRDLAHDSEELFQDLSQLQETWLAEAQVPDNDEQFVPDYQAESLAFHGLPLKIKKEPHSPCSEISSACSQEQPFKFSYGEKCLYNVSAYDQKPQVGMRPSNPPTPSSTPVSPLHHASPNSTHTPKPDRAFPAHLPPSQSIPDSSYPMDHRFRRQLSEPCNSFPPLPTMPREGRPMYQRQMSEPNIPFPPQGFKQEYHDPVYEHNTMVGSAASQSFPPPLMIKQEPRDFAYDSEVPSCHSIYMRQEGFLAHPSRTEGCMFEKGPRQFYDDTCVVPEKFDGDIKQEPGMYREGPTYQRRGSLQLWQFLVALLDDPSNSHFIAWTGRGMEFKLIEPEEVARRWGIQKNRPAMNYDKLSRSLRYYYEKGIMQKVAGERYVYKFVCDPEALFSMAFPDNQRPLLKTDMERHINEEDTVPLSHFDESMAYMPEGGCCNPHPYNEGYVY
Sequence of ETV6 (P41212 whole entry): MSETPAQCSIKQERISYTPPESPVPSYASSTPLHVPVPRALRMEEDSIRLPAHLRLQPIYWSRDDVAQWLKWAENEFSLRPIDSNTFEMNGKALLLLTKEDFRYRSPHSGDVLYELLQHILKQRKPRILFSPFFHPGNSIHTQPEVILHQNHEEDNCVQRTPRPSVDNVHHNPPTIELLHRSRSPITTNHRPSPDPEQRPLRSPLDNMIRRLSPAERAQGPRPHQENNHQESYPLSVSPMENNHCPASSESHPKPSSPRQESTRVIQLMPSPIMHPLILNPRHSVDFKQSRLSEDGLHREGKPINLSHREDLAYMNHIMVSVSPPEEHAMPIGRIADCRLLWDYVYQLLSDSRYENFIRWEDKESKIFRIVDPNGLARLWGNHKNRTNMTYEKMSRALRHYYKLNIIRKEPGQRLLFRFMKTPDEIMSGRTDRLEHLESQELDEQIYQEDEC
Sequence of HSF1 (Q00613 whole entry): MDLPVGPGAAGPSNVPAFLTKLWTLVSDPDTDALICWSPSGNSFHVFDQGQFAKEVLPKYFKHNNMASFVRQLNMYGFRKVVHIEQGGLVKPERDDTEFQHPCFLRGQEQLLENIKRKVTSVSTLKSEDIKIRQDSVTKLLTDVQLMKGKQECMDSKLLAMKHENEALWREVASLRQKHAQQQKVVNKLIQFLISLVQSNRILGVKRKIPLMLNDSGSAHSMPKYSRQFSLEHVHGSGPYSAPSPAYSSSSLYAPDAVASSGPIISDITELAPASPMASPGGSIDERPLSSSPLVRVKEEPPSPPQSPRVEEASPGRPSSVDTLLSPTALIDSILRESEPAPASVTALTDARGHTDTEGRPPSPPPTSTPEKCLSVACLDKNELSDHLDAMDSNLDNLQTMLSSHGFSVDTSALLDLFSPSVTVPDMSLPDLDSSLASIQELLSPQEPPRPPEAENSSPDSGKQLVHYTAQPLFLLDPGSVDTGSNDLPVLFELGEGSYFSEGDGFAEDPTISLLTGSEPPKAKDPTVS

In the case of ACCCTA, the binding signal (FEV) was 1.22 fold enrichment (6-mer frequency, TF over GST control), the binding signal (ETV5) was 1.21 fold enrichment (6-mer frequency, TF over GST control) and the binding signal (HSF1) was 1.18 fold enrichment (6-mer frequency, TF over GST control). The binding signal (SPIC) was 1.19 fold enrichment (6-mer frequency, TF over GST control), the binding signal (ELF4) was 1.26 fold enrichment (6-mer frequency, TF over GST control) and the binding signal (ELK4) was 1.24 fold enrichment (6-mer frequency, TF over GST control). For the same sequence, the binding signal (ETV2) was 1.27 fold enrichment (6-mer frequency, TF over GST control), the binding signal (ELF3) was 1.23 fold enrichment (6-mer frequency, TF over GST control) and the binding signal (CRX) was 1.29 fold enrichment (6-mer frequency, TF over GST control). For the same sequence, the binding signal (ETV1) was 1.45 fold enrichment (6-mer frequency, TF over GST control), the binding signal (ERF) was 1.3 fold enrichment (6-mer frequency, TF over GST control) and the binding signal (ETV3L) was 1.26 fold enrichment (6-mer frequency, TF over GST control). For the same sequence, the binding signal (ETS2) was 1.24 fold enrichment (6-mer frequency, TF over GST control), the binding signal (SPDEF) was 1.19 fold enrichment (6-mer frequency, TF over GST control) and the binding signal (ETV7) was 1.27 fold enrichment (6-mer frequency, TF over GST control). The binding signal (ELF5) was 1.19 fold enrichment (6-mer frequency, TF over GST control), the binding signal (ETV3) was 1.25 fold enrichment (6-mer frequency, TF over GST control) and the binding signal (ETV6) was 1.17 fold enrichment (6-mer frequency, TF over GST control).
